# Laboratory results published in PubChem BioAssay AID652208 (Broad Institute, 2013).
# Measured potencies and affinities stand elsewhere. Active and inactive are the calls of the source.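 How the source made its calls: active means Loss of cell signal with fitted half-effect dose at or below twice the top valid tested dose; inconclusive means Poor fit, or flat fit from -70 to -30 percent; inactive means Half-effect above limit, rising signal, or flat within 30 percent.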
# Assay: viability loss in HEK293T cells – cell-based, cherry-picks, cytotoxicity control for HIV Vif inhibitor project, dose response (AID 652208)
# Settings: CellTiter-Glo luminescence, 24 h; series mostly up to 26 µM
row,Compound,outcome
1,O=C(NC1(C(F)(F)F)Oc2ccc(Cl)cc2O1)N1CCC2(CC1)OCCO2 (stereo unspecified),inactive
2,CN1CCc2nc3ccc(F)cc3c(C(N)=O)c2C1,inactive
3,CC(Cc1ccc(O)cc1)NCC(O)c1cc(O)cc(O)c1 (stereo unspecified),inactive
4,CC(C)CC(NC(=O)C1CCCCC1)C(=O)N1CCC2(CC1)OCCO2 (stereo unspecified),inactive
5,O=C(Cn1ncc2c3ccccc3n(Cc3cccc(Cl)c3)c2c1=O)N1CCC2(CC1)OCCO2,inactive
6,O=C(Cc1ccccc1)OCC(=O)c1ccc(F)cc1,inactive
